High-throughput results (PubChem BioAssay)
FUS suppressor – rescues growth of FUS-expressing yeast | S. cerevisiae FUS-expressing, growth rescue, OD600, 24 h | hit rate 0.24% among 390,000 | Potency, µM (doses to about 76.6 µM), most hits filed as activators;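 further: potency means the concentration at half of the fitted maximal effect; plate controls were DMSO vehicle for no effect and reference control for full effect; nearly all actives have a fitted effect of over 55% in size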
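FUS-expressing yeast, raffinose-pregrown, induced in 2% galactose minimal medium at OD 0.005; compounds in a dilution series, 24hr at 30C. Growth restoration read as absorbance at 600 nm. CP55940 positive control, DMSO negative.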
aSyn rescue – rescues yeast growth from alpha-synuclein toxicity; Yeast expressing alpha-synuclein, growth rescue, BacTiter-Glo, 24 h; hit rate 0.14% among 370,000; Potency, µM (titrated, usually from 46.1 µM), for inactives: at the highest dose growth rescue (activation), hits mostly activators; further: potency means the concentration at half of the fitted maximal effect; % of control where 0% means no effect; nearly all actives have a fitted effect of over 65% in size
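Galactose-induced alpha-syn yeast (OD600=0.02, raffinose-pregrown) + pinned cpd, 24 hr, 30 deg C; growth by BacTiter-Glo luminescence. Growth restoration scores as activation.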
TDP43 rescue – rescues yeast growth from TDP-43 toxicity. AID 652104. hit rate 1.8% among 410,000. Potency, µM (highest dose often 46.1 µM), without a hit: at the highest dose growth rescue (activation), actives largely listed as activators. TDP-43 expressing yeast growth rescue, BacTiter-Glo, 24 h; further: potency means the concentration at half of the fitted maximal effect; % of control where 0% means no effect; nearly all actives have a fitted effect of over 50% in size
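Yeast expressing TDP-43 (pregrown in raffinose, seeded at OD600=0.02 in galactose medium) exposed to compounds 24 hr at 30 deg C. Growth read by BacTiter-Glo luminescence; rescue of toxicity appears as increased signal.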
Abeta rescue – compounds reversing amyloid beta toxicity in yeast; yeast expressing A-beta42, growth rescue, OD600, 48 h; response scale: 0% DMSO, 100% iron-clioquinol control; Potency, µM (series often up to 46.1 µM), usual class: activators; hit rate 0.063% among 410,000; AID 1347071; further: potency means the concentration at half of the fitted maximal effect; nearly all actives have a fitted effect of over 55% in size
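Growth rescue measured by 600 nm absorbance after 48 h yeast culture at 30 C with compound. Values normalized between DMSO and an equimolar ferric chloride plus clioquinol control.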
IDH1 R132H inh – blocks human mutant IDH1 R132H enzyme | hit rate 0.093% among 390,000 | Potency, µM (highest dose often 76.6 µM), for inactives: at the highest dose activity change, negative = inhibition, most hits filed as inhibitors | AID 602179 | IDH1-R132H enzyme, NADPH consumption, diaphorase/resazurin fluorescence; further: potency means the concentration at half of the fitted maximal effect; on the % scale 0 is the no-effect control and ±100 the full control effect; nearly all actives have a fitted effect of over 65% in size
Target sequence (O75874 whole entry R132H, stated change not applied): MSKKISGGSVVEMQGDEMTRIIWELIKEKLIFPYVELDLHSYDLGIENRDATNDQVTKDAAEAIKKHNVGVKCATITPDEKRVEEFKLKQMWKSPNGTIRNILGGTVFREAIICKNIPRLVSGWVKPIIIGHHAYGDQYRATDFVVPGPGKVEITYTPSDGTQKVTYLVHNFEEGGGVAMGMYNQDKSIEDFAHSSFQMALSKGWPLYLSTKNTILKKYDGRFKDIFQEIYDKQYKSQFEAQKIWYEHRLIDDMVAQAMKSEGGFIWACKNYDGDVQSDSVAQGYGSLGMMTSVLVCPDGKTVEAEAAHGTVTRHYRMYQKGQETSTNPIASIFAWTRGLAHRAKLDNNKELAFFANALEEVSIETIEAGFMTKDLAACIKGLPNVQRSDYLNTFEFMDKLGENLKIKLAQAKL
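IDH1-R132H (0.5 ug/mL) preincubated 30 min with compound, then NADPH (0.016 mM) and alpha-KG (2 mM) added; 80 min at RT, pH 7.5. Remaining NADPH coupled via diaphorase/resazurin to fluorescence (540/590 nm); concentration-response curves normalized to no-enzyme control.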
LDHA block – LDHA (human) enzyme inhibition | P00338 | purified LDHA, NADH/diaphorase-resazurin fluorescence; hits give low values | activity change, % (values are at about 110 or 230 µM) | hit rate 0.15% among 480,000; in the data active means activity change below about -30%; inconclusive means mostly about -25% to -30%;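 further: plate controls were DMSO wells for no effect and wells without enzyme for full effect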
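Remaining NADH was detected by diaphorase (0.133 mg/mL) converting 37 µM resazurin to fluorescent resorufin, read at 0 and 20 minutes. The preceding 5-minute room-temperature reaction used 2 nM LDHA, 0.2 mM sodium pyruvate and 0.06 mM NADH at pH 7.4.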
The depositor's hits bear a star; i = inactive; ? = inconclusive; · = not tested or not shown; ! = not active in a repeat. Only some compounds are listed: those with a hit (about 2% of all), similar ones and a draw of the others. Unless noted, the call rests on the fitted dose curve; in most records, active means well fitted curve in the direction sought with a large enough effect; inconclusive means small, poorly fitted or top-dose-only effect, or another doubt; inactive means no such curve, though single readings can be large; an effect the other way counts as inactive or inconclusive.

SMILES	FUS suppressor	aSyn rescue	TDP43 rescue	Abeta rescue	IDH1 R132H inh	LDHA block
CCN(CC)CCNc1nc(-c2ccccc2)c2c(c1C#N)CC(C)(C)OC2	i	4.3%	11.0%	i	4.6%	2.4
COCCCN(Cc1ccco1)C(=O)c1cc2c(s1)-c1ccccc1OC2	?	1.8%	22.4µM*	i	2.0%	1.7
COc1ccc(Cl)cc1NC(=O)c1c(NCc2cccnc2)sc2c1CCC(C)C2 (configuration not stated)	i	·	22.4µM*	i	-1.3%	-2.3
O=C(Nc1cccc(C(=O)Nc2ccc(S(=O)(=O)O)c3cc(S(=O)(=O)O)cc(S(=O)(=O)O)c23)c1)Nc1cccc(C(=O)Nc2ccc(S(=O)(=O)O)c3cc(S(=O)(=O)O)cc(S(=O)(=O)O)c23)c1	·	5.0%	·	·	·	-111.9*
CCCCn1c(N)c(N(CC(C)C)C(=O)c2ccc(Cl)c(S(=O)(=O)N3CCCC3)c2)c(=O)[nH]c1=O	31.6µM*	-15.7%	-9.2%	i	2.8%	-6.3
CCn1c(C)cc(C(=O)CSc2nnnn2C2CCCC2)c1C	·	0.5%	20µM*	i	4.0%	-1.3
CC(=O)NC(NC(=S)Nc1cccc(C)c1)C(Cl)(Cl)Cl (configuration not stated)	·	·	·	·	·	-2.3
Cn1c(NCC(O)c2ccccc2)nc2c1c(=O)n(Cc1ccc(Cl)c(Cl)c1)c(=O)n2C (configuration not stated)	8.91µM*	-25.6%	-37.7%	i	6.4%	-2.3
Cc1ccccc1NC(=S)NCCSc1ccc(Cl)cc1	i	1.0%	17.8µM*	i	0.8%	-11.8
CCC(CNC(=O)c1cc(=O)c2ccccc2o1)c1ccccc1 (configuration not stated)	·	·	·	·	·	-20.2
Fc1ccccc1CNc1ncnc2sccc12	i	-1.8%	11.2µM*	i	9.0%	-8.5
Cc1ccc(-c2csc3ncnc(SCC(=O)NCc4ccc5c(c4)OCO5)c23)cc1	i	2.4%	-1.0%	i	6.4%	-5.6
C=C1C(=O)[C@]23C[C@H]1CCC2[C@]1(C)CCC[C@@](C)(C(=O)O)C1C[C@@H]3O (some centres not stated)	i	?	?	i	·	-6.7
COC(=O)[C@@]12C[C@@H](CC(=O)NCc3cccc4ccccc34)C(=O)N(Cc3ccc4c(c3)OCO4)C1=CCC(C)(C)C2	6.31µM*	16.2%	-15.3%	i	·	6.6
COc1ccc(S(=O)(=O)c2cc3cc(C(C)(C)C)cc(O)c3oc2=O)cc1	39.8µM*	·	-16.9%	i	-9.9%	8.4
COc1ccc([C@H]2CC(=O)C=C(c3ccc4c(c3)OCO4)C2)cc1	i	3.5%	?	i	-1.1%	-0.4
COc1ccc(C=O)cc1C1=CC(=O)C[C@H](c2ccc(Cl)cc2)C1	?	2.8%	20µM*	i	13.4%	0.6
Clc1ccc(C2=CC(c3ccco3)n3ncnc3N2)cc1 (configuration not stated)	i	-20.0%	?	i	5.7%	3.6
CN(C)c1ccc(C(=O)c2ccccc2)cc1	i	-9.8%	12.6µM*	i	0.2%	-8.1
Cc1cccc(CN(C)CCc2ccccn2)c1	i	-0.9%	-15.3%	i	4.6%	-22.1
Cc1cc(C)c2c(=O)n(CC(=O)Nc3ccc(C)c(F)c3)c(=O)n(-c3ccccc3)c2n1	·	·	·	·	·	7.8
CC1Cc2ccccc2N1C(=S)NC(=O)C1(C)CC1(Cl)Cl (configuration not stated)	i	-5.7%	?	12.6µM*	0.7%	-9.3
Cc1sc2ncn(Cc3nc(-c4ccco4)no3)c(=O)c2c1C	·	·	·	·	·	6.4
Cc1ccc(C(=O)Nc2nc3c(s2)CCCC3)o1	i	-27.1%	14.1µM*	i	9.3%	-1.6
CCC(=O)Nc1c(C(=O)Nc2ccc3c(c2)OCCO3)oc2ccccc12	i	5.8%	11.2µM*	i	5.0%	-3.7
Cn1c(SCc2csc(-c3ccc4c(c3)OCO4)n2)nnc1C1CCCCC1	·	·	·	·	·	-2.4
CC1CCc2nc3ccccc3c(C(=O)Nc3ccc(F)c(F)c3)c2C1 (configuration not stated)	·	·	·	·	·	7.5
CCCCC(=O)OC1=C(C(=O)c2ccccc2)N(CC)S(=O)(=O)c2ccccc21	i	·	15.8µM*	i	·	-1.2
